Compound activity from PubChem.
This is a sample that favours compounds with a hit; in the whole collection about 22% have one here.
LmPK inh: LmPK (Leishmania mexicana) enzyme inhibition. Q27686. purified LmPK, Kinase-Glo ATP luminescence, 1 h. Potency, µM (doses to about 57.5 µM), for the others: top-dose activity change, negative = inhibition, most hits filed as inhibitors. hit rate 0.37% among 290,000; also: potency is read from the fitted curve at half-maximal effect; % is scaled to controls: 0 for no effect and ±100 for the full control effect
Target sequence (Q27686 whole entry, looked up): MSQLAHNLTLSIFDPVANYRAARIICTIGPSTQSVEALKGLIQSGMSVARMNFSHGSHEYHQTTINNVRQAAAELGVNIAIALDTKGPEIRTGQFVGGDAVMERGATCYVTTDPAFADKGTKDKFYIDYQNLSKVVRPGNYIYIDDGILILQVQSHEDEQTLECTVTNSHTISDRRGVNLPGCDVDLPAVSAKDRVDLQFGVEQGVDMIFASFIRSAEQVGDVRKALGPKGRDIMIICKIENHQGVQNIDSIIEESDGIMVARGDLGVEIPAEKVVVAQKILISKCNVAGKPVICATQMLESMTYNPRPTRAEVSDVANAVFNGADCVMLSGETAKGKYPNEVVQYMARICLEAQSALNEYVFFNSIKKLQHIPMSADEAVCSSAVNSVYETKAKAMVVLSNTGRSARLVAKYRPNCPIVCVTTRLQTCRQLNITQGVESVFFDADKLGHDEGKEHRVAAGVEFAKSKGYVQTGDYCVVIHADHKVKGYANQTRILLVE
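0.1 nM LmPK, 0.5 mM PEP, 0.1 mM ADP; 50 mM imidazole pH 7.2, 7 mM MgCl2, 50 mM KCl; 1 h RT. Kinase-Glo luminescence readout, normalized to no-enzyme (full inhibition) and uninhibited wells.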
Cycloheximide cs: counter-screen for Shiga toxin inhibitors: cycloheximide protein synthesis inhibition; cell reporter, cycloheximide protein synthesis inhibition counterscreen; max response, %; hit rate 12% among 300,000; AID 2314; in the data active = max response mostly above about 13%, no sharp cut-off; inactive = mostly below about 14%; also: read at 38.3 µM for the half of the compounds with a filed dose; 0% is about no effect
Shiga toxin inh: inhibitors of Shiga toxin in Vero cells | Vero cells, Shiga toxin protein synthesis inhibition reporter | hit rate 9.2% among 290,000 | inhibition, % at 38.7 µM; in the data active = inhibition mostly above about 28%, no sharp cut-off; inactive = mostly below about 43%; also: 0% is about no effect
Pf growth 48h: inhibits P. falciparum growth in the first generation, 48 h. P. falciparum luciferase growth in erythrocytes, 48 h. Potency, µM (top dose mostly 28.7 µM), for inactives: top-dose activity change, negative = inhibition, most hits filed as inhibitors. hit rate 5.9% among 310,000. AID 504832; also: potency is read from the fitted curve at half-maximal effect; % is scaled to controls: 0 for no effect and ±100 for the full control effect
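A one-generation exposure of luciferase-tagged malaria parasites in RPMI 1640/Albumax erythrocyte culture, 37 C and 5% CO2. Inhibition is inferred from decreased luminescence after adding detection reagent.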
Pf growth 96h: P. falciparum growth inhibition at 96 hour, primary screen for plastid delayed-death inhibitors | P. falciparum luciferase reporter growth, 96 h | hit rate 6.9% among 320,000 | Potency, µM (doses to about 28.7 µM), for the others: at the top dose activity change, negative = inhibition, hits mostly inhibitors; also: potency is read from the fitted curve at half-maximal effect; % is scaled to controls: 0 for no effect and ±100 for the full control effect
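Two-generation exposure (96 h) targets delayed-death phenotype. Reporter parasites carrying integrated firefly luciferase, in red cells at 2% hematocrit and 0.05% parasitemia final, kept at 37 C, 5% CO2; luminescence loss indicates inhibition.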
Starred values were filed as active, the others as inactive; [ ] = another dose, or the depositor's remark. Unless noted, calls follow the shape of the dose curve; as a rule, active = well fitted inhibition curve with a large enough effect; inconclusive = small, poorly fitted or top-dose-only effect, or another doubt; inactive = no such curve, though single readings can be large or run the other way.

What do the screens show for `Cc1cc(Nc2ccccc2)nn1C(=O)c1ccccc1`?
LmPK inh: 15.2%; Cycloheximide cs: 1.1; Shiga toxin inh: 7.9; Pf growth 96h: 9.28µM*

What do the screens show for `COc1ccc(/C(O)=C2/C(=O)C(=O)N(c3ccccn3)C2c2ccc(F)cc2)cc1` (centres undefined)?
LmPK inh: -2.7%; Cycloheximide cs: -0.5; Shiga toxin inh: 16.0; Pf growth 48h: -12.1%; Pf growth 96h: 6.57µM*

Results for CCC(C(=O)NCCCN1CC(C)CC(C)C1)n1nc(C)c2sc3ccccc3c2c1=O (centres undefined) ?
LmPK inh: -7.8%; Cycloheximide cs: -9.1; Shiga toxin inh: -6.1; Pf growth 48h: inconclusive; Pf growth 96h: inconclusive

What do the screens show for `O=C(CN1CCN(C(=O)c2ccco2)CC1)Nc1cc(C(F)(F)F)ccc1Cl`?
LmPK inh: 3.0%; Cycloheximide cs: 6.5; Shiga toxin inh: -1.6; Pf growth 48h: 1.65µM*

How did CCOC(=O)c1c(C)c(C(=O)NCCOC)c(C)n1CC do in these assays?
LmPK inh: -0.2%; Cycloheximide cs: 6.3; Shiga toxin inh: -9.4; Pf growth 48h: 5.9%; Pf growth 96h: 90.2%

How did CCN(CC)C(=O)CSc1nc(N)c(C#N)c(-c2cccs2)c1C#N do in these assays?
LmPK inh: 5.8%; Cycloheximide cs: -3.9; Shiga toxin inh: -7.7; Pf growth 48h: inconclusive; Pf growth 96h: inconclusive

What do the screens show for `Cc1ccc(Nc2nc(-c3cccnc3)cs2)cc1Cl`?
LmPK inh: -1.8%; Cycloheximide cs: 44.3*; Shiga toxin inh: 78.5; Pf growth 48h: 12.6%; Pf growth 96h: -11.2%

How did CC1CCCN(CC(O)CN)C1 (centres undefined) do in these assays?
LmPK inh: -0.7%; Cycloheximide cs: -5.3; Shiga toxin inh: 2.1; Pf growth 48h: -12.9%; Pf growth 96h: 23.0%

How did COc1ccc(CCn2c(=N)c(C(=O)NCCN3CCOCC3)cc3c(=O)n4ccccc4nc32)cc1OC do in these assays?
LmPK inh: 7.5%; Cycloheximide cs: 2.4; Shiga toxin inh: -4.8; Pf growth 48h: inconclusive; Pf growth 96h: inconclusive

How did Cc1ccsc1C(=O)OCC(=O)NC1CCCC1 do in these assays?
Pf growth 48h: 105.5%; Pf growth 96h: 98.5%

How did Oc1ccccc1Nc1nc(-c2ccccc2O)nc2ccccc12 do in these assays?
LmPK inh: 1.2%; Cycloheximide cs: 9.5; Shiga toxin inh: 3.1; Pf growth 48h: 1.04µM*; Pf growth 96h: 1.31µM*

What do the screens show for `COc1cc2c(cc1OC)C(C)N(C(=O)c1cc3n(n1)C(C(F)(F)F)CC(c1ccco1)N3)CC2` (centres undefined)?
LmPK inh: -0.5%; Cycloheximide cs: 3.0; Shiga toxin inh: 22.8; Pf growth 48h: 6.57µM*

Results for CCOC(=O)C1CCCN(Cc2ccc(OCC)cc2)C1 (centres undefined) ?
LmPK inh: 1.8%; Cycloheximide cs: 1.1; Shiga toxin inh: -4.6; Pf growth 96h: 31.2%

What do the screens show for `CCOC(=O)Cc1csc(N/N=C/c2cccc([N+](=O)[O-])c2)n1`?
LmPK inh: -2.3%; Cycloheximide cs: 15.6; Shiga toxin inh: -4.8; Pf growth 48h: 23.9%; Pf growth 96h: -9.8%

What do the screens show for `CO[C@H]1C[C@@H]2CC[C@@H](C)[C@@](O)(O2)C(=O)C(=O)N2CCCC[C@H]2C(=O)O[C@H]([C@H](C)C[C@@H]2CC[C@@H](O)[C@H](OC)C2)CC(=O)[C@H](C)C=C(C)[C@@H](O)[C@@H](OC)C(=O)[C@H](C)C[C@H](C)C=CC=CC=C1C`?
LmPK inh: -3.4%; Cycloheximide cs: 6.1; Shiga toxin inh: 2.7; Pf growth 48h: 5.22µM*; Pf growth 96h: 0.928µM*

How did Cc1cccc(C(=O)OCc2cncs2)c1 do in these assays?
LmPK inh: -4.5%; Cycloheximide cs: 33.1*; Shiga toxin inh: 53.4; Pf growth 48h: 29.5%; Pf growth 96h: -0.6%

Results for Cn1c(O)c(N=NC(N)=S)c2ccccc21 ?
Pf growth 48h: inconclusive; Pf growth 96h: 12µM*

How did CCN(CC)S(=O)(=O)c1ccc(C)c(NCC(=O)Nc2ccc(C#N)c(Cl)c2)c1 do in these assays?
LmPK inh: 1.6%; Cycloheximide cs: -4.0; Shiga toxin inh: -5.0; Pf growth 48h: inconclusive; Pf growth 96h: 5.22µM*

How did Clc1ccccc1-c1nnc(-c2cccs2)o1 do in these assays?
LmPK inh: 3.5%; Cycloheximide cs: 40.7*; Shiga toxin inh: 89.2*; Pf growth 48h: inactive; Pf growth 96h: 146.5%

How did O=c1c2c(nc3c(-c4ccc(Cl)cc4)c[nH]n13)CCCC2 do in these assays?
LmPK inh: 4.0%; Cycloheximide cs: 1.4; Shiga toxin inh: 3.5; Pf growth 48h: 4.65µM*; Pf growth 96h: 5.1%

What do the screens show for `O=[N+]([O-])c1cccc(S(=O)(=O)NCCc2ccccc2)c1`?
LmPK inh: 2.8%; Cycloheximide cs: 0.3; Shiga toxin inh: -1.7; Pf growth 48h: 9.5%; Pf growth 96h: inconclusive

Results for O=C(c1cc(-c2ccncc2)nc2ccccc12)N1CCN(c2ccccn2)CC1 ?
LmPK inh: -0.3%; Cycloheximide cs: 8.6; Shiga toxin inh: -25.9; Pf growth 48h: -25.7%; Pf growth 96h: 0.8%

What do the screens show for `CCN(CC(=O)Nc1cc(Cl)ccc1C)C(=O)CCOc1ccccc1C`?
LmPK inh: 9.4%; Cycloheximide cs: -1.9; Shiga toxin inh: -6.3; Pf growth 48h: inconclusive; Pf growth 96h: -24.3%

How did Cc1cnn(-c2cc(N/N=C/c3ccccc3Cl)ncn2)c1 do in these assays?
LmPK inh: 5.2%; Cycloheximide cs: 2.3; Shiga toxin inh: -11.4; Pf growth 48h: 17.8%; Pf growth 96h: 15.3%

Results for O=C(CC1SC(=O)N(c2ccccc2)C1=O)Nc1ccc(Cl)cc1 (centres undefined) ?
LmPK inh: 3.0%; Cycloheximide cs: 14.2*; Shiga toxin inh: 45.7; Pf growth 48h: 19.7%; Pf growth 96h: 36.9%

What do the screens show for `CC(C)c1ccc(C(O)c2cnc(C(C)C)n2C)cc1` (centres undefined)?
LmPK inh: 1.8%; Cycloheximide cs: 36.2*; Shiga toxin inh: 47.2*; Pf growth 48h: inconclusive; Pf growth 96h: -24.2%

How did CCc1ccccc1NC(=S)N(CCCN1CCOCC1)Cc1cccs1 do in these assays?
LmPK inh: 3.9%; Cycloheximide cs: 4.2; Shiga toxin inh: 0.2; Pf growth 48h: -17.3%; Pf growth 96h: 2.62µM*

What do the screens show for `COc1ccccc1/C=N/OCc1ccc(C#N)cc1`?
LmPK inh: 1.5%; Cycloheximide cs: 5.0; Shiga toxin inh: 28.2; Pf growth 48h: 11.4%; Pf growth 96h: 39.8%

How did O=C(C1CC1)N1N=C(c2ccc(Cl)cc2)CC1(O)C(F)(F)F (centres undefined) do in these assays?
LmPK inh: 1.7%; Cycloheximide cs: 1.0; Shiga toxin inh: 3.4; Pf growth 48h: -2.3%; Pf growth 96h: 32.4%

What do the screens show for `COc1cc(-c2nc(-c3ccc(-c4ccccc4)nc3OC)no2)cc(OC)c1OC`?
LmPK inh: 2.6%; Cycloheximide cs: -1.5; Shiga toxin inh: -3.9; Pf growth 48h: 21.5%; Pf growth 96h: -28.0%

How did CCC(C)(C)n1nnnc1C(c1cc2cc(C)cc(C)c2[nH]c1=O)N1CCCC1 (centres undefined) do in these assays?
LmPK inh: 2.5%; Cycloheximide cs: -4.2; Shiga toxin inh: 19.4; Pf growth 48h: 5.86µM*; Pf growth 96h: inconclusive
